Source: PubChem BioAssay (NCATS)
Results filed as inconclusive are left out. The source made the active and inactive calls. The call rests on the fitted dose curve; in most records, active means well fitted curve in the direction sought with a large enough effect; inconclusive means small, poorly fitted or top-dose-only effect, or another doubt; inactive means no such curve, though single readings can be large; an effect the other way counts as inactive or inconclusive.

Key:
[1] = HPAF-II Cancer Cell Toxicity qHTS against the NCATS CANVASS Library (AID 1347346); further: nearly all actives have a fitted effect of over 55% in size; further: potency means the concentration at half of the fitted maximal effect
Procedure, shortened: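 Luminescence from CellTiter-Glo, added after 72 h compound exposure and a 15 min room-temperature incubation, served as the viability readout. HPAF-II cells (1000/well) received an 11-point concentration series.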

[2] = OV-SAHO Cancer Cell Toxicity qHTS against the NCATS CANVASS Library (AID 1347348); further: series mostly up to about 38 µM; nearly all actives have a fitted effect of over 55% in size
Procedure, shortened: (§1)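 1000 cells/well; 4 h settle; 11-pnt titration; 72 h, 37 degrees C, 5% CO2; CellTiter-Glo, 15min RT; luminescence read.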

[3] = SW1088 Cancer Cell Toxicity qHTS against the NCATS CANVASS Library (AID 1347350); conditions: outcome: dose series up to 38.3 µM; further: nearly all actives have a fitted effect of over 75% in size
Procedure, shortened: as §1

[4] = U-118MG Cancer Cell Toxicity qHTS against the NCATS CANVASS Library (AID 1347351); further: series mostly up to about 38 µM
Procedure, shortened: as §1

[5] = COV-362 Cancer Cell Toxicity qHTS against the NCATS CANVASS Library (AID 1347352); further: series mostly up to about 38 µM
Procedure, shortened: (§2)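 Luminescent ATP read-out (CellTiter-Glo, 15min at room temperature) measures survival after cells face an 11-point compound series for 72 hours at 37 degrees C/5% CO2.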

[6] = A2780 Cisplatin Sensitive Ovarian Cancer Cell Toxicity qHTS against the NCATS CANVASS Library (AID 1347353); conditions: outcome: dose series up to 46.1 µM; further: nearly all actives have a fitted effect of over 60% in size
Procedure, shortened: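 Luminescent ATP content (ATPLite, 10 min at room temperature) served as the read-out after cells had been exposed to compounds for 72 hours at 37 °C. Dosing followed an 11-point concentration series.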

[7] = UWB1.289-WTBRCA1 Cancer Cell Toxicity qHTS against the NCATS CANVASS Library (AID 1347354)
Procedure, shortened: as §2

[8] = HEK-293 Cancer Cell Toxicity qHTS against the NCATS CANVASS Library (AID 1347355); conditions: outcome: dose series up to 46.1 µM; further: series mostly up to about 46 µM; nearly all actives have a fitted effect of over 65% in size
Procedure, shortened: as §2

[9] = HPAF-II 24hr Apoptosis Induction qHTS against the NCATS CANVASS Library (AID 1347356)
Procedure, shortened: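 Luminescent caspase-3/7 signal (DEVD substrate, Caspase-Glo) served as read-out, taken 15 min after reagent addition to HPAF-II cells exposed 24 h to compounds.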

[10] = HEK293 18hr Apoptosis Induction qHTS against the NCATS CANVASS Library (AID 1347357)
Procedure, shortened: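 HEK293 cells (500/well, DMEM + 10% FBS) treated with an 11-point series for 18 h at 37 degrees C. Caspase-3/7 activity read by Caspase-Glo luminescence after 15 min at room temperature.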

[11] = HPAF-II 12hr Apoptosis Induction qHTS against the NCATS CANVASS Library (AID 1347358)
Procedure, shortened: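 500 HPAF-II cells/well; cmpds 11-pt; 12 hr, 37 degrees C/5% CO2; Caspase-Glo 3/7 added, 15 min RT dark; luminescence read. Doxorubicin titration as control.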

[12] = HEK293 24hr Apoptosis Induction qHTS against the NCATS CANVASS Library (AID 1347359)
Procedure, shortened: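 HEK293 cells (500/well, DMEM + 10% FBS) were exposed to compounds in an 11-point series for 24 hours at 37 degrees C, then caspase-3/7 activity was read by Caspase-Glo DEVD luciferase luminescence after 15 min.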

[13] = HPAF-II 18hr Apoptosis Induction qHTS against the NCATS CANVASS Library (AID 1347360)
Procedure, shortened: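 HPAF-II cells at 500/well were exposed for 18 h at 37 C to an 11-point compound series. Caspase-3/7 activity was read by Caspase-Glo luminescence after 15 min at RT.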

[14] = HEK293 12hr Apoptosis Induction qHTS against the NCATS CANVASS Library (AID 1347361)
Procedure, shortened: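 HEK293 cells (500/well) were exposed to an 11-point qHTS concentration series for 12 hours at 37 degrees C. Caspase-3/7 activity was then read by DEVD-substrate luciferase luminescence after 15 min at room temperature.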

[15] = test system: NAD(P)H diaphorase (Clostridium kluyveri); test: Diaphorse counterscreen qHTS: Assay Interference Panel against the NCATS CANVASS Library (AID 1347362)
Procedure, shortened: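 Clostridium kluyveri diaphorase in PBS with 0.01% Tween-20 was preincubated 15 min at room temperature in the dark with compounds (11-point series). Resorufin fluorescence (ex 525/20, em 598/25) was read 5 min after adding resazurin/NADH.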

[16] = target: Luciferin 4-monooxygenase (Photinus pyralis) (UniProt P08659); test: Firefly luciferase counterscreen qHTS: Assay Interference Panel against the NCATS CANVASS Library (AID 1347363); further: series mostly up to about 57 µM
Luciferin 4-monooxygenase (Photinus pyralis), sequence (P08659 whole entry, looked up): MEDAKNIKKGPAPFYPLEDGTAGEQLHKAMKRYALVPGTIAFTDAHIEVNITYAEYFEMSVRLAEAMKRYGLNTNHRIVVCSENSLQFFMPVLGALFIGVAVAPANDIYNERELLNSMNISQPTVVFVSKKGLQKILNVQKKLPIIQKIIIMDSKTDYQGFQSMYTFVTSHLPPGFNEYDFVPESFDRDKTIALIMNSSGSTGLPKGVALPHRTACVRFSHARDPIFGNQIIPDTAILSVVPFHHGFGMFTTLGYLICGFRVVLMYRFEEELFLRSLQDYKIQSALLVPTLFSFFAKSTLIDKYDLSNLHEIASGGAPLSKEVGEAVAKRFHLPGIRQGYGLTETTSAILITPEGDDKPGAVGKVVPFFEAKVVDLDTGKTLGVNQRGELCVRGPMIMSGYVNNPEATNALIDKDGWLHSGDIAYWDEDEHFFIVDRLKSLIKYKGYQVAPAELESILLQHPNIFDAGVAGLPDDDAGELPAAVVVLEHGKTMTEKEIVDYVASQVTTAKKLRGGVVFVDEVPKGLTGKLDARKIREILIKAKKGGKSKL
Procedure, shortened: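 Purified P. pyralis luciferase was added to compounds (11-point series) preincubated 15 min at room temperature with substrate containing 0.013 mM D-luciferin and 0.013 mM ATP; luminescence was read after 5 min.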

[17] = KB-8-5-11 Cancer Cell Toxicity qHTS against the NCATS CANVASS Library (AID 1347364); conditions: outcome: dose series up to 46.1 µM; further: nearly all actives have a fitted effect of over 75% in size
Procedure, shortened: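 Plate 500 KB-8-5-11 cells per well in DMEM + 10% FBS, add compounds by pin transfer, incubate 72 hr at 37C. Add CellTiter-Glo, wait 10 minutes at room temperature, read luminescence.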

[18] = SDT Cancer Cell Toxicity qHTS against the NCATS CANVASS Library (AID 1347365); conditions: outcome: dose series up to 46.1 µM; further: nearly all actives have a fitted effect of over 60% in size
Procedure, shortened: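 qHTS, SDT dog glioma line, 500 cells/well; cpds 11 pts; 72 hr, 37C, 5% CO2; CellTiterGlo ATP luminescence.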

[19] = KB-3-1 Cancer Cell Toxicity qHTS against the NCATS CANVASS Library (AID 1347366); further: series mostly up to about 46 µM; nearly all actives have a fitted effect of over 75% in size
Procedure, shortened: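 KB-3-1 cells (500/well) in DMEM with 10% FBS were exposed to compounds for 72 h at 37C. Viability was read by CellTiter-Glo luminescence.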

[20] = UWB1.289 Cancer Cell Toxicity qHTS against the NCATS CANVASS Library (AID 1347347); further: series mostly up to about 38 µM; nearly all actives have a fitted effect of over 60% in size
Procedure, shortened: as §1

Measured: Potency

C/C=C/C=C/C(CC(=O)O)Nc1ccc(C=O)cc1 (centres undefined)
active: [1] 3.75 µM
not listed: [20]
inactive: all other assays above

CC1=C2C(=O)O[C@@H](c3ccoc3)[C@]2(C)CCC1
inactive: all assays above
